20 compounds from PubChem BioAssay (NCI) can be followed below.

Where “and” joins values, the source holds several entries; their conditions need not be identical. Equal values may be shown once. About 79,000 compounds went through this panel and 15% of them were active in at least one assay; those are over-represented in the sample as a whole. A number with no mark means an inactive call. Calls of active or inactive are those of the source. Cut-off read from the data, not from the text of the source: active = growth inhibition above about 70%; inactive = the rest.

A short description of assay [1]: NCI Yeast Anticancer Drug Screen. Data for the rad50 strain (AID 155).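 Note: 0% = growth of vehicle-only cultures of the same strain.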 The note with it: S. cerevisiae rad50 strain growth inhibition; at 50.0 µM; active compounds read high. The essentials:
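Cells are treated with compound, grown, and their growth is then scored against vehicle-only cultures of the same repair-deficient yeast strain.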

Assay [2] in a line: NCI Yeast Anticancer Drug Screen. Data for the mec2-1 strain (AID 157). The note with it: S. cerevisiae mec2-1 strain, at 50.0 µM, active compounds read high. The essentials: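 Mutant yeast (mec2-1) grown with compound; growth inhibition relative to vehicle control reported.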
The nature of assay [3]: NCI Yeast Anticancer Drug Screen. Data for the sgs1 mgt1 strain (AID 161).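 Note: 0% = growth of cultures given vehicle only.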 The note with it: S. cerevisiae sgs1 mgt1 strain, at 50.0 µM, active compounds read high. The essentials: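 This yeast growth screen uses a strain with defined DNA-repair lesions; compound-treated growth is compared with vehicle-treated growth.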
Assay [4] is described as follows: NCI Yeast Anticancer Drug Screen. Data for the cln2 rad14 strain (AID 165).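 Note: 0% = growth equal to vehicle treated cultures.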 The note with it: S. cerevisiae cln2 rad14 strain, at 50.0 µM, active compounds read high. The essentials: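 Readout is yeast growth inhibition versus vehicle-treated controls, using a strain with cln2 and rad14 alterations exposed to compound.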
Assay [5] in a line: NCI Yeast Anticancer Drug Screen. Data for the bub3 strain (AID 167). The note with it: S. cerevisiae bub3 mutant strain, at 50.0 µM, active compounds read high. The essentials:
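Part of a panel of yeast mutants defective in DNA damage repair or cell cycle regulation. Each strain is grown with compound, and inhibition is calculated relative to solvent-treated cultures.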

Assay [6] can be described thus: NCI Yeast Anticancer Drug Screen. Data for the mlh1 rad18 strain (AID 175). The note with it: S. cerevisiae mlh1 rad18 strain growth inhibition; at 50.0 µM; active compounds read high. The essentials: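 Genetically defined yeast (DNA repair-deficient) exposed to compounds; growth inhibition determined relative to vehicle.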

For `CC(=O)CC(C)=O.CC(=O)CC(C)=O.CC(=O)CC(C)=O.[Co]`, the growth inhibition in assay [1] was -27.8% and 13.9%; in assay [2], -50.8% and -4.9%; in assay [3], -4.85% and 26.6%; in assay [4], -20.4% and -16.4%; in assay [5] it was -45% and 23.6%; in assay [6], -10.2% and 21.3%.

As to `O=[N+]([O-])c1cc(Cl)ccc1O`, the growth inhibition in assay [1] is 0.2%; in assay [2], -5.65%; in assay [3], -6.5%; in assay [4] it was 14.2%; in assay [5] it was -7.15%; in assay [6], 3.75%.

For `O=C(O)C(O)C(O)C(O)C(O)C(O)C(O)CO` (stereo not given), the growth inhibition in assay [1] is -18.1%; in assay [2] it was -6.95%; in assay [3] it was -33.4%; in assay [4], -73.5%; in assay [5], 3%; in assay [6], 2.95%.

Turning to `CCOC(=O)Oc1c(Cl)cc(S(=O)(=O)F)cc1Cl`, the growth inhibition was 99.6% (active) in assay [1]; 99.8% (active) in assay [2]; 99.6% (active) in assay [3]; 99.5% (active) in assay [4]; 99.7% (active) in assay [5]; 99.5% (active) in assay [6].

Regarding `NC(=O)/C=C/C(=O)O`, the growth inhibition in assay [1] is 19%; in assay [2], 9.75%; in assay [3], 10.5%; in assay [4], -8.25%; in assay [5], 11%; in assay [6], 14%.

As to `C[C@]12CCNC(=O)C=C1CC[C@@H]1C2CC[C@@]2(C)C1CC[C@@H]2OC(=O)COc1ccc(N(CCCl)CCCl)cc1` (stereo not given in full), the growth inhibition is 24.4% in assay [1]; 25.1% in assay [2]; 21.6% in assay [3]; 60% in assay [4]; 35.8% in assay [5]; -26.1% in assay [6].

As to `O=C(CC(=O)C(F)(F)C(F)(F)C(F)(F)F)c1ccco1.[Fe]`, the growth inhibition in assay [1] was 25.3%; in assay [2] it was 24.7%; in assay [3] it was 23.6%; in assay [4], 13.6%; in assay [5], 15.7%; in assay [6], 17.9%.

For the compound `C#CC1(O)CCC(C(C)(C)C)CC1` (stereo not given), the growth inhibition in assay [1] was 10.2% and -5.45% and 20.4%; in assay [2], 6.6% and 25.3% and -12.8%; in assay [3], -7.35% and -4.35% and -1.95%; in assay [4], 7.3% and -22.6% and 7.2%; in assay [5], 9.05% and 10.4% and -10.2%; in assay [6], -17.9% and -4.15% and 10.8%.

Turning to `CCN(CC)P1(=O)OP(=O)(N(CC)CC)OP(=O)(N(CC)CC)O1` (stereo not given), the growth inhibition in assay [1] was -0.5%; in assay [2], 7%; in assay [3], 11.8%; in assay [4], 14.3%; in assay [5], -9.7%; in assay [6], -11.6%.

Regarding `C(#Cc1ccccc1)c1ccccc1`, the growth inhibition in assay [1] is 29.1%; in assay [2], 5.25%; in assay [3] it was 20.3%; in assay [4] it was -13.6%; in assay [5], -11.3%; in assay [6], -3.6%.

For `CCCCC(CC)C(=O)O.[Sn]` (stereo not given), the growth inhibition in assay [1] was -20.5%; in assay [2], -9.1%; in assay [3] it was -10.3%; in assay [4], -10.4%; in assay [5] it was -20.9%; in assay [6] it was -15.8%.

As for `C[CH2][Sn]([CH2]C)([CH2]CC(=O)OC)[CH2]CC(=O)OC`, the growth inhibition in assay [1] was 20.4%; in assay [2], 18.4%; in assay [3] it was 1%; in assay [4], -11%; in assay [5], -24.2%; in assay [6], -64.2%.

`CC(C)CCC[C@@H](C)[C@H]1CC[C@H]2[C@@H]3CC=C4C[C@@H](OC(=O)Cl)CC[C@]4(C)[C@H]3CC[C@]12C`: the growth inhibition is -24.1% in assay [1]; -24.9% in assay [2]; -14.7% in assay [3]; 1.7% in assay [4]; -2.7% in assay [5]; -13.4% in assay [6].

As to `CN(C)CCO`, the growth inhibition was -21.4% in assay [1]; 11.5% in assay [2]; 4.55% in assay [3]; -1.65% in assay [4]; 23.4% in assay [5]; 35.4% in assay [6].

On to `O=[As]c1ccc(C(=O)O)cc1` (stereo not given), for which the growth inhibition in assay [1] was 11.2%; in assay [2], -8.75%; in assay [3], 0.2%; in assay [4] it was 19.3%; in assay [5] it was -7.2%; in assay [6] it was 23.2%.

As for `NC(CCCCCP(=O)(O)O)C(=O)O` (stereo not given), the growth inhibition was -38.8% in assay [1]; -29.8% in assay [2]; -63.3% in assay [3]; -12.3% in assay [4]; -17.4% in assay [5]; -37.5% in assay [6].

With `O=[N+]([O-])c1ncc[nH]1`, the growth inhibition was 6.75% in assay [1]; -19.7% in assay [2]; 11.6% in assay [3]; 3.1% in assay [4]; 8.2% in assay [5]; 14.9% in assay [6].

As to `Cc1ccc(-n2cnc3c(N(CCCl)CCCl)ncnc32)cc1`, the growth inhibition was 10.3% in assay [1]; 0.55% in assay [2]; -1.45% in assay [3]; 5.55% in assay [4]; 23.5% in assay [5]; -3.15% in assay [6].

Consider `N#Cc1ccc(NN=O)cc1`, for which the growth inhibition in assay [1] is 15.9%; in assay [2], -3.15%; in assay [3], 10.4%; in assay [4] it was -0.2%; in assay [5], 25%; in assay [6], 28.1%.

On to `O=Cc1cn(CCCCCCCCCCCCn2cc(C=O)c3ccccc32)c2ccccc12`, for which the growth inhibition in assay [1] was -2.75%; in assay [2], -10.8%; in assay [3] it was 0.25%; in assay [4], -5.55%; in assay [5], 7.35%; in assay [6], -12.8%.
